Screening data: PubChem BioAssay, The Scripps Research Institute Molecular Screening Center
Shown are actives, neighbours in structure and some others; about 3.4% of the full set was active somewhere.
TEAD-YAP block: TEAD-YAP interaction inhibition; HEK-TIYL cells, TEAD-Gal4/YAP UAS-luciferase luminescence; inhibition, % at 9.12 µM; 640,000 compounds, 1.4% hits; in the data active = inhibition above about 32%
MITF inh: human MITF inhibition, primary screen | AID 1259374 | 650,000 compounds, 0.91% hits | inhibition, % at 2.6 µM | AlphaScreen MITF homodimerization, bead proximity signal | O75030; in the data active = inhibition above about 50%
FBW7 act: activators of human E3 ligase FBW7 | Q969H0 | AlphaScreen FBW7–phospho-cyclin E peptide binding, activator screen | normalized activity (activation), % at 26.1 µM | 650,000 compounds, 0.13% hits | AID 1259310; in the data active = normalized activity above about 1.9%;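 note: purified mutant Fbw7 with reduced substrate affinity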
GPR151 ag: activators of human GPR151; PathHunter beta-arrestin GPR151 cells, luminescence; 650,000 compounds, 1% hits; Q8TDV0; AID 1508602; activation, % at 11.2 µM; in the data active = activation above about 4.9%
Target sequence (Q8TDV0 whole entry, looked up): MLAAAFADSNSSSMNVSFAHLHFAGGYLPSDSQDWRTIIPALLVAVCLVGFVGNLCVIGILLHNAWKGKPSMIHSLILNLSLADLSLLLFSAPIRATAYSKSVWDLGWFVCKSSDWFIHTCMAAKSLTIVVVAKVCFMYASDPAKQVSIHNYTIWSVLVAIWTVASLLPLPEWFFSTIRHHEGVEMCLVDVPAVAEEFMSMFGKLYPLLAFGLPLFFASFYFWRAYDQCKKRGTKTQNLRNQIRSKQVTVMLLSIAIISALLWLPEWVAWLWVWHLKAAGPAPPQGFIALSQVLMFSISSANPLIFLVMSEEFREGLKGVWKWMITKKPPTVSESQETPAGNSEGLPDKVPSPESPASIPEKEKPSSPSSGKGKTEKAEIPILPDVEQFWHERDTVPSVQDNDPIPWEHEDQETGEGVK
Of the large screens only hits and unclear results are named; the others gave an inactive call.

O=C(NC1CC1)C1CC(=O)N(C2CCCCCC2)C1 (stereo not drawn)	none
O=C(NC1CC1)c1ccc(-c2nc(NCCN3CCOCC3)c3ncn(-c4ccccc4)c3n2)cc1	TEAD-YAP block 67
CC(C)OCCCNc1ccc(S(=O)(=O)N2CCOCC2)cc1N	none
CCC(=O)Nc1ccc(C2=NNC(=NC3CC3)SC2)cc1	TEAD-YAP block 51
CCCN(CCC)CCCNC(=O)c1nn(-c2ccc(OC)cc2)c(=O)c2ccccc12	none
Nc1nc(-c2ccco2)nn1C(=O)c1ccccc1	FBW7 act 2.0
COc1cc(Nc2nc3c(NCCc4ccc(O)cc4)ncnc3n2C(C)C)cc(OC)c1OC	TEAD-YAP block 32
Cc1ccc(C(=O)NCCc2ccccc2)cc1	TEAD-YAP block 82
COC(=O)c1ccc(Nc2cc(C)nc3ccc(OC)cc23)cc1	TEAD-YAP block 36
CN(C)S(=O)(=O)N1CCC(Oc2cccc(C(=O)NC3CCCCCC3)c2)CC1	TEAD-YAP block 44
CCCOCCOC(=O)c1[nH]c2c(c1C)C(=O)CC(c1cccs1)C2 (stereo not drawn)	TEAD-YAP block 56
CCN(c1ccccc1)S(=O)(=O)c1cc(C(=O)Nc2ccc(Br)cc2)ccc1F	none
Nc1ncc(-c2cccc(F)c2)nc1NCc1ccncc1	FBW7 act 1.9
Cc1ccc(CN2C(=O)C(=O)c3cc([N+](=O)[O-])ccc32)cc1	TEAD-YAP block 66.2
COc1ccc(-c2cnc3ccc(NCCc4ccccn4)nn23)cc1	TEAD-YAP block 36
Cc1ccc2occ(CN3CCN(c4ccccc4)CC3)c(=O)c2c1	none
O=c1oc2cc(Cl)c(O)cc2s1	none
Cc1ccccc1CN(C)CCc1ccccn1	none
O=C1/C(=C\c2ccco2)N2CCC1CC2	none
COC(=O)c1ccc(/C=N/NC(=O)C(=O)Nc2ccc3ccccc3c2)cc1	none
Cn1cc(-c2conc2-c2ccnc(Nc3ccc(N4CCOCC4)cc3)c2)cn1	none
Cc1ccc(N(CC(=O)Nc2cccc(Cl)c2)S(C)(=O)=O)c(C)c1	none
O=C(NC1CC1)c1ccc(-c2nc(NCCO)c3ncn(-c4ccsc4)c3n2)cc1	TEAD-YAP block 55
COc1ccc(N2CCN(S(=O)(=O)c3ccc(C)cc3)CC2)c([N+](=O)[O-])c1	none
COc1cc(OC)cc(-c2nc3ccccc3c(=O)n2NC(=O)c2cccnc2)c1	none
Nc1ccc2nc(NC(=O)c3ccc(Cl)cc3Cl)sc2c1	TEAD-YAP block 69.6
COC(=O)C1=CN(Cc2ccc(F)cc2)C=C(C(=O)OC)C1c1ccccc1OC(C)C	FBW7 act 5.0
COc1ccc(-c2cncc3ccc(C(=O)NCc4ccccc4OC)nc23)cc1	TEAD-YAP block 50
COc1ccc(C2(C)NC(=O)N(CC(=O)N3CCCc4ccccc43)C2=O)cc1 (stereo not drawn)	none
Cc1cccc(NC(=O)C(C(F)(F)F)C(F)(F)F)c1C	none
CCOc1ccc(NC(=O)CC2Sc3ccccc3NC2=O)c([N+](=O)[O-])c1 (stereo not drawn)	TEAD-YAP block 52
CN(C)CP(=O)(O)CCc1ccccc1	FBW7 act 5.1
O=C(Oc1ccc(OC(=O)c2ccccc2)cc1)c1ccccc1	none
C[C@H]1NC(=O)[C@@H]2C[C@H](NC(=O)c3ccc(F)cc3)CN2C1=O	none
Cc1cc(=O)[nH]c(N/N=C/c2c(O)ccc3ccccc23)n1	TEAD-YAP block 89, MITF inh 62
CCN(c1ccccc1)c1ncnc(N)c1[N+](=O)[O-]	TEAD-YAP block 52
O=C(Cc1ccc(Cl)cc1)NCCCN1CCOC(c2ccccc2)C1 (stereo not drawn)	none
COc1cccc(Cn2nnc3c(cnn3-c3ccc(F)cc3)c2=O)c1	none
O=C(/C=C/c1ccc(Br)cc1)N1CCOCC1	none
Cc1cccc(NCC(O)Cn2c(C)c(C)c3ccccc32)c1C (stereo not drawn)	MITF inh 51
N#CC1=C(N)n2ncnc2NC1c1cccc([N+](=O)[O-])c1 (stereo not drawn)	none
O=C(NC1CCN(Cc2ccccc2)CC1)c1ccc(Cn2nnc3ccccc3c2=O)cc1	TEAD-YAP block 35
O=C(CN1Cc2ccccc2C1)N1CCCC(c2ncncc2-c2ccncc2)C1 (stereo not drawn)	FBW7 act 3.3
CC(C)CC(=O)NC(=S)Nc1cc(S(=O)(=O)N2CCCC2)ccc1Cl	none
Cc1c(Cl)cccc1NC(=O)CCNS(=O)(=O)c1ccc2c(c1)oc(=O)n2C	none
CS(=O)(=O)Nc1cccc(-c2cnn3c(N4CCOCC4)ccnc23)c1	FBW7 act 2.0
Cc1ccc(CC(=O)NCc2cccs2)cc1C	TEAD-YAP block 45
O=C(N/N=C/c1ccc(O)c(O)c1)c1cccc(N/N=C/c2ccc(O)c(O)c2)c1	MITF inh 105
COc1ccccc1N/C=C/C(=O)c1ccccc1	TEAD-YAP block 46
Cc1cccc(N2CCN(C(=O)c3ccc(S(=O)(=O)c4ccc(F)cc4)c([N+](=O)[O-])c3)C(C)C2)c1 (stereo not drawn)	TEAD-YAP block 54
O=C(N/N=C/c1cc([N+](=O)[O-])ccc1O)c1cccnc1	MITF inh 99
Cc1ccc(-n2c(=S)sc3c(=O)n(-c4ccccc4)c(SCC4OCCO4)nc32)cc1C	none
Nc1ccc(-c2cnc3c(Nc4ccc5[nH]ccc5c4)nccn23)cc1	TEAD-YAP block 69
O=C(CCl)Nc1ccc(Cl)c([N+](=O)[O-])c1	TEAD-YAP block 73.9
CC1CCCN(c2csc3ccccc3c2=O)C1 (stereo not drawn)	FBW7 act 1.9
CC(C)c1ccc(C(=O)CSc2ncn[nH]2)cc1	TEAD-YAP block 37
O=C(c1nc2sccn2c1CNCCc1ccncc1)N1CCCCCCC1	none
CCC(C)N(C(=O)c1cccc([N+](=O)[O-])c1)C(C)CC (stereo not drawn)	FBW7 act 2.0
N=c1nc2n(c3ccccc13)Cc1ccccc1-2	TEAD-YAP block 71
CN(C)c1ccc(NC(=O)CSc2nnc(NC(=O)c3ccccc3Cl)s2)cc1	none
Cn1c(Nc2nc(NCc3nc4ccccc4[nH]3)c3ncn(C4CCCCC4)c3n2)nc2ccccc21	TEAD-YAP block 34
C=CCN1CCN(Cc2ccc(N3CCCC3)cc2)CCC1=O	none
c1cc(-n2cnc3c(Nc4ccc(N5CCOCC5)cc4)nc(NCCN4CCOCC4)nc32)cs1	TEAD-YAP block 44.6
O=C(N/N=C/c1ccc(O)c(O)c1)N/N=C/c1ccc(O)c(O)c1	MITF inh 95
Cc1ccc(-c2c(C)sc3nc[nH]c(=O)c23)cc1	none
CN(Cc1ccccc1)C1CCN(Cc2ccccn2)CC1	none
